Among the data in PubChem BioAssay AID606 (Columbia University Molecular Screening Center, 2007) are inhibition values, retold here.

Out of some 52,000 compounds screened, fewer than 10 were called active. Not all results are given here. A number with no mark means an inactive call.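 Rule for the calls: active = IC50 under 40 µM in the dose-response test; inactive = IC50 of 40 µM or more, or never dose-tested.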

Chain of Tyrosine-protein phosphatase non-receptor type 22 (Homo sapiens) (Q9Y2R2 whole entry, looked up, the tested form may be a part): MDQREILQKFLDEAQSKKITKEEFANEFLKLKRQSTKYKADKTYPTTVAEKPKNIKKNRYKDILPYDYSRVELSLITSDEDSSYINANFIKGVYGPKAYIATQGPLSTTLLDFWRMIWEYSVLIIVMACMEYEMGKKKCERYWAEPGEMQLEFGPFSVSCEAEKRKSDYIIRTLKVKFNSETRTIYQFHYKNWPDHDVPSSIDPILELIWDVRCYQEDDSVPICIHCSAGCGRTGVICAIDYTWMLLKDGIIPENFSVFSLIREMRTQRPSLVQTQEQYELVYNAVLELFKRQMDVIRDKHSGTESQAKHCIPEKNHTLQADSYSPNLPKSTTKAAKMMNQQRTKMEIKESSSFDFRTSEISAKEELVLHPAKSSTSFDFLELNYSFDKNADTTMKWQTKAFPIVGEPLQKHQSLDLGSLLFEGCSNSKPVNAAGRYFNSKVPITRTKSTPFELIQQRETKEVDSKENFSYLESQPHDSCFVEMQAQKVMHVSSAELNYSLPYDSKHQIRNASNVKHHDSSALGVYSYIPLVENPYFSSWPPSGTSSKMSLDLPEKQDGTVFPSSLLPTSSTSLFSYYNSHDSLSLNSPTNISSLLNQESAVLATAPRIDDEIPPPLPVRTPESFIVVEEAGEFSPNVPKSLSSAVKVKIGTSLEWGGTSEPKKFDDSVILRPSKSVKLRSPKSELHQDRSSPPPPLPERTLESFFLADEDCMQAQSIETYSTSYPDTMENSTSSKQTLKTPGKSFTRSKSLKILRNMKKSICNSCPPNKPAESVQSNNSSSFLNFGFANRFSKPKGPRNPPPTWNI

This assay addresses Tyrosine-protein phosphatase non-receptor type 22 (Homo sapiens) (UniProt Q9Y2R2). The assay is described as follows: inhibition of human PTPN22 tyrosine phosphatase – biochemical, DiFMUP fluorescence, recombinant catalytic domain, 10 µM, primary screen (AID 606). The note with it: recombinant LYP catalytic domain, at 10 µM, stronger effect = higher value.
Turning to `CC(C)CC(=O)NC1(C(F)(F)F)C(=O)Nc2c1c(=O)n(C)c(=O)n2C` (stereo not given), the inhibition is 1.85%.

As to `COc1ccc(C)cc1NC(=O)CN1CCN(c2ccccc2F)CC1`, the inhibition was 9.06%.

On to `Cc1nn2c3c(cnc2c1-c1ccccc1)C(=O)CC(c1ccco1)C3` (stereo not given), for which the inhibition is 3.63%.

For `COc1nc(C)nc2c1sc(=S)n2C`, the inhibition is -1.82%.

With `Cn1c(=O)c2c(nc(N3CCOCC3)n2Cc2c(F)cccc2Cl)n(C)c1=O`, the inhibition was 4.34%.

For `COC(=O)COC(=O)c1ccc(-n2nnnc2SC)cc1`, the inhibition was 10.7%.

Regarding `O=C(CCn1c(=O)oc2ccccc21)N1CCN(C(c2ccccc2)c2ccccc2)CC1`, the inhibition was 5.67%.

`O=C(Oc1ccc(OC(=O)c2ccncc2)cc1)c1ccncc1`: the inhibition is 8.57%.

Take `COCC(C)n1c(C)cc(C(=O)COC(=O)c2ccc3ncsc3c2)c1C` (stereo not given): the inhibition is -12.6%.

For the compound `CCCn1cnc2cc(NCc3ccccn3)ccc21`, the inhibition is 6.61%.

In the case of `NC(=O)c1ccccc1NC(=O)CCCN1C(=O)CCC1=O`, the inhibition is 14.4%.

Take `CCN(CC)c1ccc(C(=O)OCC(=O)N2CCN(c3ccccc3)CC2)cc1`: the inhibition is 0.55%.

Turning to `COc1ccc(N(CC(=O)Nc2ccc(OC)c(Cl)c2)S(=O)(=O)c2c(C)noc2C)cc1`, the inhibition is 6.18%.

As to `CCOC(=O)C1CCN(C(=O)COc2ccc(N(C)S(=O)(=O)c3cccs3)cc2)CC1`, the inhibition was 4.68%.

With `CC1(C)Cc2c(C#N)c(NCCCO)nc(-c3ccccc3)c2CO1`, the inhibition was -2.42%.

`CSc1nc(-c2ccco2)nn1S(=O)(=O)c1ccccc1`: the inhibition is -1.38%.

Take `CCN(CC)Cc1cc2ccccc2c2c1COC2`: the inhibition was 0.09%.

For the compound `c1ccc(CCNc2ncnc3c2nnn3Cc2ccccc2)cc1`, the inhibition is -4.3%.

With `COc1cccc(OC)c1OCC(O)CN1CCN(c2ccccc2)CC1` (stereo not given), the inhibition was 2.34%.

Take `CC#CCCCC(=O)Nc1cc(OC)nc(OC)n1`: the inhibition was 3%.

In the case of `CN1C(=O)C(C(=O)NC(C)(C)C)C2c3ccccc3OC13CCCCC23` (stereo not given), the inhibition was -15%.

As for `CC(C)N(Cc1nc(-c2ccccc2)no1)S(=O)(=O)c1ccccc1`, the inhibition was 1.55%.

In the case of `COc1cccc(NC(=O)c2ccc(CN3CCOCC3)cc2)c1`, the inhibition is 8.87%.

Take `Cc1nc2nc(-c3cccnc3)nn2c(C)c1Cl`: the inhibition was 14.4%.

For `CCc1cc(C(=O)Nc2ccccc2)cs1`, the inhibition was 0.95%.

As to `CC(C)n1c(C(O)c2ccc3c(c2)OCO3)nc2ccccc21` (stereo not given), the inhibition was 5.85%.

On to `COc1cccc2cc(-c3cn4cccc(C)c4n3)c(=O)oc12`, for which the inhibition is -3.29%.

With `CCCn1c(CN2CCCCC2CC)nc2c1c(=O)n(C)c(=O)n2C` (stereo not given), the inhibition was -4.26%.

Take `CC(=O)NC(CCS(C)(=O)=O)C(=O)Nc1ccccc1Cl` (stereo not given): the inhibition is 1.63%.

For `CS(=O)(=O)N(CC(=O)Nc1ccc2c(c1)OCCO2)c1ccc2c(c1)OCO2`, the inhibition is 23.4%.

Take `COc1ccc(N2CCN(C(=O)C(Cc3ccccc3)n3cccc3)CC2)cc1` (stereo not given): the inhibition is -12.6%.

For `CCN(CC)C(c1ccc(F)cc1)c1nnnn1C1CCCCC1` (stereo not given), the inhibition is 3.34%.

In the case of `NC(=O)NC(=O)COC(=O)CCCc1c[nH]c2ccccc12`, the inhibition is 1.43%.

As for `Cc1noc(NS(=O)(=O)c2ccc(NC(=O)CSc3ncccn3)cc2)c1C`, the inhibition was 11.6%.

As to `COc1ccc(C(CNC(=O)c2cc(C)oc2C)N2CCOCC2)cc1` (stereo not given), the inhibition was 10.4%.

In the case of `CC(C)(C)NC(=O)CN(C(=O)c1ccc(CN2CCOCC2)o1)c1ccc2c(c1)OCCO2`, the inhibition was -2.48%.

Turning to `N#CCCN(C(=O)c1ccco1)c1ccccc1`, the inhibition is 9.22%.

Take `Cc1ccc(NC(=O)c2ccc(S(=O)(=O)NCC3CCCO3)cc2)cc1` (stereo not given): the inhibition was 15.7%.

In the case of `O=C(CN1CCN(S(=O)(=O)c2ccc(Br)cc2)CC1)Nc1ccc2c(c1)OCO2`, the inhibition is 14.6%.

On to `O=C(NCC1CCCO1)[C@@H]1CSC2c3ccccc3C(=O)N21` (stereo not given in full), for which the inhibition is -1.83%.

Take `O=C(CSc1nnc(-c2ccccn2)n1Cc1ccco1)c1ccc(-c2ccccc2)cc1`: the inhibition is -10.3%.

With `O=C(CCc1ccccc1)Nc1nnc(-c2cccs2)o1`, the inhibition was -13%.

As for `COc1ccc(C(=O)N2CC(=O)N(CCc3ccccc3)C(=O)C2)cc1OC`, the inhibition was 9.04%.

Turning to `O=C(C1CCN(S(=O)(=O)N2CCOCC2)CC1)N1CCOCC1`, the inhibition is 2.43%.

With `CC1CN(Cc2nc3c(c(=O)n(C)c(=O)n3C)n2CC(=O)c2ccccc2)CC(C)O1` (stereo not given), the inhibition was -0.17%.

Take `COc1ccc(-n2c(=O)[nH]cc(C(=O)N3CCCc4ccccc43)c2=O)cc1`: the inhibition is 2.14%.

Turning to `O=C(NCc1ccco1)C1CCN(S(=O)(=O)c2cccc3cccnc23)CC1`, the inhibition was 4.72%.

On to `CCCCn1c2c(c(=O)n(C)c1=O)C(c1ccc(OC)cc1)N1CCCCCC1=N2` (stereo not given), for which the inhibition is -3.4%.

In the case of `Cc1ccc(S(=O)(=O)NCCC(=O)NCc2ccccc2)cc1`, the inhibition is 7.96%.

As for `CC1CCc2sc3nc(NCc4ccco4)n4ncnc4c3c2C1` (stereo not given), the inhibition was 2.11%.

In the case of `C=CCn1c(NCCO)nc2sc3c(c2c1=O)CCC3`, the inhibition is 11.6%.

Regarding `OCCn1nc2c3ccccc3nc-2n(-c2ccccc2)c1=S`, the inhibition was 3.81%.

With `O=C(Nc1c(C(=O)N2CCOCC2)cnn1-c1ccccc1)c1ccccc1`, the inhibition is 1.38%.

For the compound `COc1ccc2c(c1)C1(Nc3ccccc3-c3nc4ccccc4n31)C(=O)N2C` (stereo not given), the inhibition was 7.56%.

Regarding `C1CCc2c(nnc3c2-c2nonc2CC3)C1`, the inhibition was 11.1%.

Take `CSc1nc2c(c(=O)n1Cc1ccccc1)SC(C)C2` (stereo not given): the inhibition was 0.73%.

Turning to `Cn1c(SCC(=O)N2CCCCC2)nnc1-c1ccc(S(=O)(=O)N2CCOCC2)cc1`, the inhibition was 13.4%.

In the case of `CC(C)(C)NC(=O)C(OC(=O)Cn1nnc(-c2ccc(F)cc2)n1)c1ccncc1` (stereo not given), the inhibition was 1.61%.

As for `O=C(c1cc2ccccn2n1)N1CCN(c2ccccn2)CC1`, the inhibition is 7.66%.

Consider `CN1C(=O)C(O)(CC(=O)c2ccccn2)c2cc(Br)ccc21` (stereo not given), for which the inhibition is 4.59%.

On to `COc1cc2ccccc2cc1C(=O)Nc1ccccc1N1CCN(S(C)(=O)=O)CC1`, for which the inhibition is 6.41%.

Turning to `CC(=O)c1c(N2CCN(c3ccccc3)CC2)nc(=S)n(-c2ccccc2)c1C`, the inhibition is 3.4%.

In the case of `Cn1c(CCNC(=O)c2cccs2)nnc1SCC(=O)N1CCN(c2ccccc2)CC1`, the inhibition is 6.14%.

In the case of `CCN1C(=O)C(O)(CC(=O)c2cc(C)ccc2C)c2ccccc21` (stereo not given), the inhibition is 11.7%.

With `CCOC(=O)c1cc2n(n1)C(C(F)(F)C(F)(F)F)CC(C)N2` (stereo not given), the inhibition is 15.7%.

As for `O=C(C1CCN(c2nnc(-n3cccc3)s2)CC1)N1CCN(c2cccc(C(F)(F)F)c2)CC1`, the inhibition was -2.18%.

As for `NC(=O)CN(c1ccc(Cl)cc1)S(=O)(=O)c1ccccc1`, the inhibition is -12.5%.

`COc1ccc(N(CC(=O)N2CCc3ccccc3C2)S(=O)(=O)c2c(C)nn(C)c2C)cc1`: the inhibition was -0.55%.

Turning to `O=C(NCc1ccccc1)c1ccc(COCC(F)(F)F)o1`, the inhibition was 11.7%.

In the case of `CCN1C(=Nc2ccc(Cl)cc2)SC/C1=C\C(=O)OC`, the inhibition was 6.44%.

On to `COc1ccc(C2CC(c3cccc(C)c3)n3ncnc3N2)cc1` (stereo not given), for which the inhibition is 16.6%.

For the compound `CC1CCC(NC(=O)CN2C(=O)C3CCCN3c3ncc(Cl)cc32)CC1` (stereo not given), the inhibition is -36.6%.

`Cc1cc(N2CCN(C(c3ccccc3)c3ccc(Cl)cc3)CC2)n2ncnc2n1` (stereo not given): the inhibition was 3.46%.

In the case of `O=C(Nc1ccccn1)C1CCN(S(=O)(=O)c2cccs2)CC1`, the inhibition is 4.65%.

`COc1ccc(CCNC(=O)CC2Oc3ccc(Cl)cc3NC2=O)cc1OC` (stereo not given): the inhibition was -7.5%.

For `CC(=O)Nc1ccc(C(=O)OCCC(C)C)cc1`, the inhibition is -3.58%.

Take `Cc1nc2ccc(S(=O)(=O)NCC(=O)N(C)Cc3ccco3)cc2s1`: the inhibition was 4.87%.

`CNC(=O)c1ccccc1NC(=O)c1cccc(S(=O)(=O)N2CCC(C)CC2)c1`: the inhibition was -7.79%.

In the case of `CCc1ccc2c(COn3nnc4ccc(S(=O)(=O)N(C)C)cc43)cc(=O)oc2c1`, the inhibition was -1.03%.

Take `CCCSCCCNC(=O)CC1Oc2ccccc2NC1=O` (stereo not given): the inhibition was 2.3%.

For the compound `Cc1cccc(Nc2ncnc3nc[nH]c23)c1`, the inhibition was -1.47%.

Consider `CCOCCCNCc1ccc(OC)c(OC)c1`, for which the inhibition was 6.63%.

Consider `CCOC(=O)C1CCN(C(=O)CN(c2cccc(OC)c2)S(=O)(=O)c2ccccc2)CC1`, for which the inhibition was -2.95%.

`COc1ccccc1OCCC(=O)OCCN1C(=O)c2ccccc2C1=O`: the inhibition is -6.96%.

In the case of `O=C(Cn1cnc2ccccc2c1=O)N1CCN(Cc2ccccc2)CC1`, the inhibition is 15.4%.

For the compound `CC(C)(C)c1ccc(S(=O)(=O)N2CCCCC2C(=O)NCc2ccccn2)cc1` (stereo not given), the inhibition was 11%.

With `CCOc1ccc(NC(=O)CSc2nnc(-c3ccccn3)n2N)cc1`, the inhibition was 6.01%.

On to `Cc1c(NC(=O)C2CCCN(S(=O)(=O)c3cnc[nH]3)C2)c(=O)n(-c2ccccc2)n1C` (stereo not given), for which the inhibition is 8.93%.

In the case of `COc1ccc2c(C)cc(SCC(=O)N3CCOCC3)nc2c1`, the inhibition is 8.83%.

`Cc1cc(=O)[nH]c(SCC(=O)c2ccc(C(C)C)cc2)n1`: the inhibition was 10.2%.

Take `COC(=O)C1=C(C)n2nnnc2NC1c1cc2ccccc2o1` (stereo not given): the inhibition is 12.9%.

In the case of `COc1cccc(NC(=O)CN(c2cccc(F)c2)S(C)(=O)=O)c1`, the inhibition is -7.34%.

Regarding `Cc1cc(C)c(S(=O)(=O)N(C)Cc2cnn(C)c2)c(C)c1`, the inhibition is 7.74%.

Consider `Cc1ccc(-c2cc(C(=O)NCc3ccccn3)no2)cc1`, for which the inhibition is 6.16%.

As for `CC1(C)Cc2ccccc2-c2nnc(-c3ccc(O)cc3)n21`, the inhibition is 5.6%.
